Records with an inconclusive call do not appear. A call without a number means that no potency is given here. Active and inactive are the calls of the source. Unless noted, the call rests on the fitted dose curve.
Assays:
[1] = Natriuretic polypeptide receptor (hNpr1) antagonism - Pilot counterscreen GloSensor control cell line (AID 1347045); further: potency means the concentration at half of the fitted maximal effect
Summary of the method: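 HEK293 cGMP-sensor cells; 2% GloSensor reagent 2 h RT; LOPAC compounds in 1:5 titrations 30-50 min; 50 uM SNP 20 min; luminescence pre-read and post-read.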

[2] = target: Atrial natriuretic peptide receptor 1 (Homo sapiens) (UniProt P16066); assay: Natriuretic polypeptide receptor (hNpr1) antagonism - Pilot screen (AID 1347049);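 further: HEK293 cells with hNpr1 and GloSensor cGMP luciferase stimulated by 0.1 nM hNppA; agonist-evoked cGMP luminescence read 20 min after hNppA addition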; further: potency means the concentration at half of the fitted maximal effect
Summary of the method: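 Cells expressing receptor plus cGMP biosensor are seeded and incubated overnight at 37C, then loaded with GloSensor reagent (2% final) at room temperature for 2 h. Library compounds go on for 30 min. A pre-read precedes agonist (hNppA, 0.1 nM final) and a 20-min readout.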

[3] = target: Atrial natriuretic peptide receptor 2 (Homo sapiens) (UniProt P20594); assay: Natriuretic polypeptide receptor (hNpr2) antagonism - Pilot subtype selectivity assay (AID 1347050); further: potency means the concentration at half of the fitted maximal effect
Summary of the method: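 Read-out: GloSensor luminescence (CCD imager), baseline vs post-stimulation. HEK293 cells expressing hNpr2; compounds pre-incubated 30-50 min at ambient temperature; hNppC 1 nM final, 20 min.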

[4] = NS1 protein of Zika virus - qHTS assay to identify small molecule inhibitors in human HEK 293 cells (AID 1347053; active means well fitted curve in the direction sought with a large enough effect; an effect the other way counts as inactive or inconclusive; further: series mostly up to about 46 µM; nearly all actives have a fitted effect of over 55% in size)
Summary of the method: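 Compound-treated (1 h pre-infection) HEK 293 cells infected with ZIKV MR766, MOI = 0.5; after 24 h at 37 C, NS1 read by TR-FRET; data normalized to uninfected and infected controls.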

[5] = target: T1, Tyrosine-protein phosphatase non-receptor type substrate 1 (Homo sapiens) + Leukocyte surface antigen CD47 (Homo sapiens) (UniProt P78324+Q08722); assay: CD47-SIRPalpha protein protein interaction - LANCE assay qHTS validation (AID 1347057; active means well fitted curve in the direction sought with a large enough effect in the signal ratio, with a control signal flat, not every such curve was filed as active; the % refers to the signal ratio; further: potency means the concentration at half of the fitted maximal effect)
Summary of the method: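 Inhibition of soluble CD47/SIRPalpha ectodomain association by titrated compounds, measured as 665/615 nm time-resolved FRET ratio after sequential 30 min room-temperature incubations.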

[6] = target: T1, Tyrosine-protein phosphatase non-receptor type substrate 1 (Homo sapiens) + Leukocyte surface antigen CD47 (Homo sapiens); assay: CD47-SIRPalpha protein protein interaction - Alpha assay qHTS validation (AID 1347059; active means well fitted curve in the direction sought with a large enough effect; an effect the other way counts as inactive or inconclusive;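 further: bead proximity luminescence from CD47 binding SIRPalpha after compound preincubation with SIRPalpha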; further: potency means the concentration at half of the fitted maximal effect)
Summary of the method: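 In PBS (pH 7.4) with 0.05% IGEPAL CA-630, compound is preincubated with biotin-Avi-SIRPalpha ectodomain before His-CD47 ectodomain and affinity beads are added. Light-protected room-temperature incubations; AlphaScreen readout.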

[7] = target: Parathyroid hormone/parathyroid hormone-related peptide receptor (Homo sapiens) (UniProt Q03431); assay: qHTS for PTHR1 Agonists: Optimization Screen against the NCGC LOPAC library (AID 1347079; active means well fitted curve in the direction sought with a large enough effect; an effect the other way counts as inactive or inconclusive;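 further: GloSensor cAMP luminescence in HEK-293 GP2 cells expressing human PTHR1 with IBMX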)
Summary of the method: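 Signal increase flags agonism. GP2 cells, derived from HEK-293, express human PTHR1 and a GloSensor cAMP construct.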

[8] = qHTS for Inhibitors of the Functional Ribonucleoprotein Complex (vRNP) of Lassa (LASV) Arenavirus: LASV Primary Screen - GLuc reporter signal (AID 1347082; calls by dose curve; tested in HEK293 reporter line; further: series mostly up to about 57 µM; nearly all actives have a fitted effect of over 60% in size)
[9] = qHTS for Inhibitors of the Functional Ribonucleoprotein Complex (vRNP) of Lassa (LASV) Arenavirus: Viability assay - alamar blue signal for LASV Primary Screen (AID 1347083; calls by dose curve; tested in HEK293 reporter line; further: nearly all actives have a fitted effect of over 80% in size; further: potency means the concentration at half of the fitted maximal effect)
[10] = qHTS for Inhibitors of the Functional Ribonucleoprotein Complex (vRNP) of Lymphocytic Choriomeningitis Arenaviruses (LCMV): Viability assay - alamar blue signal for LCMV Primary Screen (AID 1347085; calls by dose curve; tested in HEK293 reporter line; further: nearly all actives have a fitted effect of over 80% in size; further: potency means the concentration at half of the fitted maximal effect)
[11] = target: Nucleoprotein (Lymphocytic choriomeningitis virus (strain Armstrong)) (UniProt P09992); assay: qHTS for Inhibitors of the Functional Ribonucleoprotein Complex (vRNP) of Lymphocytic Choriomeningitis Arenaviruses (LCMV): LCMV Primary Screen - GLuc reporter signal (AID 1347086); further: nearly all actives have a fitted effect of over 70% in size; further: potency means the concentration at half of the fitted maximal effect
[12] = target: T1, Tyrosine-protein phosphatase non-receptor type substrate 1 (Homo sapiens) + Leukocyte surface antigen CD47 (Homo sapiens); assay: CD47-SIRPalpha protein protein interaction - HTRF assay qHTS validation (AID 1347058; active means well fitted curve in the direction sought with a large enough effect in the signal ratio, not every such curve was filed as active; the % refers to the signal ratio; further: series mostly up to about 38 µM)
Summary of the method: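 Soluble extracellular domains (6His-CD47, Avi-tag-biotinylated SIRPalpha) in PBS pH 7.4 with 0.05% IGEPAL CA-630. Compounds were preincubated 30 min at RT with CD47 and anti-His-Eu, then SIRPalpha and SAV-XL665 were added. TR-FRET 665/615 ratio.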

Sequence of Parathyroid hormone/parathyroid hormone-related peptide receptor (Homo sapiens) (Q03431 whole entry, looked up): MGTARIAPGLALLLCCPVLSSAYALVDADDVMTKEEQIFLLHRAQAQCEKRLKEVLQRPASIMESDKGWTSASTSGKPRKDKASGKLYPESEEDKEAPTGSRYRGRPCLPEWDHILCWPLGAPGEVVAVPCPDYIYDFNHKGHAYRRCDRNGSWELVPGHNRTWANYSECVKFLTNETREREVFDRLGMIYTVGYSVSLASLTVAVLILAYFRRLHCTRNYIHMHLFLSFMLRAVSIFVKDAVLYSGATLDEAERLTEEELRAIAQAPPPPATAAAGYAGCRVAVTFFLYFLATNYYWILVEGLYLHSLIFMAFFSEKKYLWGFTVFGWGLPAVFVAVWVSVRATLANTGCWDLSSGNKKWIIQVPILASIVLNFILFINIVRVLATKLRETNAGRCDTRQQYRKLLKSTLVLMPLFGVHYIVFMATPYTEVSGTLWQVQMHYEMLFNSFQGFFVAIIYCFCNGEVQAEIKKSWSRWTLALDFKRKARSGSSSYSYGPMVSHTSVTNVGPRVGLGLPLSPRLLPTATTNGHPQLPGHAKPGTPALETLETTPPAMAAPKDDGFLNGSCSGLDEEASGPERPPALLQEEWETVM
Sequence of Atrial natriuretic peptide receptor 2 (Homo sapiens) (P20594 whole entry, looked up): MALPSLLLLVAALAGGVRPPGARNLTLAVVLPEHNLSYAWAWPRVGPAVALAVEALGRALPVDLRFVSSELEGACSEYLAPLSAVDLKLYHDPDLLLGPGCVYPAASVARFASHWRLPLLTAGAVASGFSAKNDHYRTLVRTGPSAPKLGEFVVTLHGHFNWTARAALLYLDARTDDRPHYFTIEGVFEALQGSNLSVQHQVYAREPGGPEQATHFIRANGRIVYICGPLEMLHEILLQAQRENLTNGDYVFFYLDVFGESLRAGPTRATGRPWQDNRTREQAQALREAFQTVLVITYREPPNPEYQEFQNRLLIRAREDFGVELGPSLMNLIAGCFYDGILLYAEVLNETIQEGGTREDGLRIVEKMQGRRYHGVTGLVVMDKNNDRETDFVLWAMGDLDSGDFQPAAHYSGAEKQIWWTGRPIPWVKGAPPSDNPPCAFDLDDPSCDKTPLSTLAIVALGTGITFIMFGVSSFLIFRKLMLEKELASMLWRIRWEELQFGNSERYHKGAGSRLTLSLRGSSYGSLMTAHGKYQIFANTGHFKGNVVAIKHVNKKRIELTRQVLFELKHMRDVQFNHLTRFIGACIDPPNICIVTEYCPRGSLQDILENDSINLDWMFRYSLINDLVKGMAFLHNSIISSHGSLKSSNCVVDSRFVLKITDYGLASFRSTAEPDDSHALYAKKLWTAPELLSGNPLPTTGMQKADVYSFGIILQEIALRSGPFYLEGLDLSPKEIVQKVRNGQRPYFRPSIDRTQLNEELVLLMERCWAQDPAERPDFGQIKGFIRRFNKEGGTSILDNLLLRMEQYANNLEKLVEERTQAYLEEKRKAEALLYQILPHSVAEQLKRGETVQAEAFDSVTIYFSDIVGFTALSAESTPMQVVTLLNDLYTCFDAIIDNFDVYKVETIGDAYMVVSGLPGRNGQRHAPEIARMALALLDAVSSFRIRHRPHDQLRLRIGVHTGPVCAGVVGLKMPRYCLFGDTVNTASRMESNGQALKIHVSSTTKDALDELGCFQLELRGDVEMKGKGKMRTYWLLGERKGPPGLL
Sequence of Atrial natriuretic peptide receptor 1 (Homo sapiens) (P16066 whole entry, looked up): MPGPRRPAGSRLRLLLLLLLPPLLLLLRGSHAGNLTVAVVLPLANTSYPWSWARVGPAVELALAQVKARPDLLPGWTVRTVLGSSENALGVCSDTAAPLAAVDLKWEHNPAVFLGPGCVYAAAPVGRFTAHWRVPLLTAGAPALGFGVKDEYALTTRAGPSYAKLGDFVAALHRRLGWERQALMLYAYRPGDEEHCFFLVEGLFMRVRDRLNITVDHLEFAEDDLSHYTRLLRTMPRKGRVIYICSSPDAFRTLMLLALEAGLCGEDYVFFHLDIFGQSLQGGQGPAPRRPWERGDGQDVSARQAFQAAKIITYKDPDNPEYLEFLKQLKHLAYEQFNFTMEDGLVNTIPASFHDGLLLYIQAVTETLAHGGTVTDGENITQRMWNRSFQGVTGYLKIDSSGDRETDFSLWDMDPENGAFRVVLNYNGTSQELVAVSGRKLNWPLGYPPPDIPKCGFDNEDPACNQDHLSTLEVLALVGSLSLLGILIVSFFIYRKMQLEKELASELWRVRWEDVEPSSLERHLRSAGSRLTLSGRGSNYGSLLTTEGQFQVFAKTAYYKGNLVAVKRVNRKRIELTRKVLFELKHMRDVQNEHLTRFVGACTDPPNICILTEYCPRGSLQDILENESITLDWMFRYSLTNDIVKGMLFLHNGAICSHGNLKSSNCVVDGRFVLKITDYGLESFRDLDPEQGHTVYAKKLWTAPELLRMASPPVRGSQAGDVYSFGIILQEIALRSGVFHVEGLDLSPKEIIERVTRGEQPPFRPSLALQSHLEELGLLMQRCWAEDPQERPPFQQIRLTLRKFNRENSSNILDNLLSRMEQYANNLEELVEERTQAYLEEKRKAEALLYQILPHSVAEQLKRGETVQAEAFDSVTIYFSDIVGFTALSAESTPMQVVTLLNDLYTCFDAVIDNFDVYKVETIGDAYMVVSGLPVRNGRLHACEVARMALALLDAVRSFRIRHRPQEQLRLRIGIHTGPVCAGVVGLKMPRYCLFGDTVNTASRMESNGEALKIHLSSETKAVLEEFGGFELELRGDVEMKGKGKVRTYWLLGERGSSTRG
T1 sequence (P78324 whole entry, looked up, the tested form may be a part): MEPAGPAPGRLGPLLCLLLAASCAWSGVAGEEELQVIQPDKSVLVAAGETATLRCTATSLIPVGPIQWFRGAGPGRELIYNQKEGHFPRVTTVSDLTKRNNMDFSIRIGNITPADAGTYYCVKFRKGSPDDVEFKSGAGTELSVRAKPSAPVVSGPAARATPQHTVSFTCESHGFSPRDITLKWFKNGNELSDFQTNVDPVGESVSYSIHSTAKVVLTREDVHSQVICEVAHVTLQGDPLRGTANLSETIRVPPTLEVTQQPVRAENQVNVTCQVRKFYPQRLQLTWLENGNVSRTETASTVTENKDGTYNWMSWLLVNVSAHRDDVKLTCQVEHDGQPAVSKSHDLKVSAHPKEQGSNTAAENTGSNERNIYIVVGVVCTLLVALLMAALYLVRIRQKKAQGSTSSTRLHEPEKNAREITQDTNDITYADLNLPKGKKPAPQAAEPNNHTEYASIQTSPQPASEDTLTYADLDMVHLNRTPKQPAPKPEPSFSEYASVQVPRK
T1 sequence (Q08722 whole entry, looked up, the tested form may be a part): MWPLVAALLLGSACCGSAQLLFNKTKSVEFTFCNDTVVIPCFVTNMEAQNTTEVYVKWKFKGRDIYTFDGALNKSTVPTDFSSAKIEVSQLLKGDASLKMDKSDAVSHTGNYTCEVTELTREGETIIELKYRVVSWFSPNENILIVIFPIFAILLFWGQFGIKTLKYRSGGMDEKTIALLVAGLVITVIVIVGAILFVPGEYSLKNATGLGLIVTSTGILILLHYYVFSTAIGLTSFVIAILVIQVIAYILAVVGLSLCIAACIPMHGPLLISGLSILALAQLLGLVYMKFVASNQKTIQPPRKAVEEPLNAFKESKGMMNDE
Sequence of Nucleoprotein (Lymphocytic choriomeningitis virus (strain Armstrong)) (P09992 whole entry, looked up): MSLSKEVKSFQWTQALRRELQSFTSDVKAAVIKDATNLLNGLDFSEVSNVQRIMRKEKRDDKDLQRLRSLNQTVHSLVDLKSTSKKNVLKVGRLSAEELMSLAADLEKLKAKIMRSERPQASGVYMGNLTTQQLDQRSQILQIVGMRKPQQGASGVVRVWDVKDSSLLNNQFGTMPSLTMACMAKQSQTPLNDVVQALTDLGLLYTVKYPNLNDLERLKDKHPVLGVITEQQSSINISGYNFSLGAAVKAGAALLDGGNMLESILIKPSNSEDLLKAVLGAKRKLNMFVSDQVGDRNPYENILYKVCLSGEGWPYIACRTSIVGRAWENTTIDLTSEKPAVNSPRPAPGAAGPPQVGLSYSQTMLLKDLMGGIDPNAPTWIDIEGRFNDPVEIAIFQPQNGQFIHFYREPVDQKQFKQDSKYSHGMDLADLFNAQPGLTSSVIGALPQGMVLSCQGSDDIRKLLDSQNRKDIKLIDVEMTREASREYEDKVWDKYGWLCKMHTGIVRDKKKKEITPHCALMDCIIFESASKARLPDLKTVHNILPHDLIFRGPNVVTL

SMILES | Potency [1] | Potency [2] | Potency [3] | outcome [4] | Potency [5] | Potency [6] | Potency [7] | Potency [8] | Potency [9] | Potency [10] | Potency [11] | outcome [12]
NC(Cc1cc(O)c(O)cc1O)C(=O)O (stereo not given) | inactive | inactive | inactive | inactive | 13100 nM (active) | 927 nM (active) | inactive | inactive | inactive | inactive | inactive | 
COc1ccc2c(c1O)-c1cccc3c1[C@@H](C2)N(C)CC3 | inactive | inactive | inactive | inactive |  |  | inactive | inactive | inactive | inactive | inactive | 
CCS(=O)(=O)Nc1cccc(C(=C2CCCCC2)c2cnc[nH]2)c1 | inactive |  | inactive | inactive | inactive | inactive | inactive | inactive | inactive | inactive | inactive | inactive
C=CCN1CC[C@]23c4c5ccc(O)c4O[C@H]2/C(=N/NC(=O)c2ccccc2)CC[C@@]3(O)[C@H]1C5 | inactive | inactive | inactive |  |  |  | inactive | inactive | inactive | inactive | inactive | 
c1ccc2cc(CC3=NCCN3)ccc2c1 | inactive | inactive | inactive | inactive | inactive |  | inactive | inactive | inactive | inactive | inactive | 
NC(N)=Nc1ccc2[nH]c3c(c2c1)C[C@@]1(O)[C@H]2Cc4ccc(O)c5c4[C@@]1(CCN2CC1CC1)[C@H]3O5 | 6560 nM (active) | 19000 nM (active) |  | inactive | inactive |  | inactive | inactive | inactive | inactive | inactive | 
C=CCN1CC[C@]23c4c5ccc(O)c4O[C@@H]2/C(=N/N=C2\CC[C@@]4(O)C6Cc7ccc(O)c8c7[C@@]4(CCN6CC=C)[C@@H]2O8)CC[C@@]3(O)C1C5 | inactive | inactive |  |  |  |  | inactive | inactive | inactive | inactive | inactive | 
c1ccc2c(c1)[I+]c1ccccc1-2 | 4140 nM (active) | 3010 nM (active) | 927 nM (active) |  | inactive | inactive | inactive |  | 1580 nM (active) | 6310 nM (active) |  | inactive
Clc1ccc(N2CC3CCC(C2)N3)nn1 | inactive | inactive | inactive | inactive | inactive | inactive | inactive | inactive | inactive | inactive | inactive | 
O=[N+]([O-])/C=C/c1ccc2c(c1)OCO2 | 1470 nM (active) | 2390 nM (active) | 1470 nM (active) |  | inactive | inactive | inactive | inactive |  | inactive | inactive | 
C[C@H](N)CN1CCc2ccc(Br)cc21 | inactive |  | inactive | inactive | inactive |  | inactive | inactive | inactive | inactive | inactive | 
CN1CCc2cc(O)cc3c2[C@H]1Cc1ccc(O)c(O)c1-3 | inactive | inactive | inactive | inactive |  |  | inactive | inactive | inactive | inactive | inactive | 
CC(N)Cc1c[nH]c2ccc(O)cc12 (stereo not given) | inactive | inactive | inactive | inactive | inactive |  | inactive | inactive | inactive | inactive | inactive | 
C[C@@H]1O[C@@H](O[C@H]2C[C@@H](O)[C@]3(CO)[C@@H]4C(CC[C@]3(O)C2)[C@@]2(O)CC[C@H]([C@@H]3COC(=O)C3)[C@@]2(C)C[C@H]4O)[C@H](O)[C@H](O)[C@H]1O (stereo not given in full) | inactive | inactive | inactive |  | inactive | inactive | inactive |  | 3980 nM (active) | 2240 nM (active) | 2000 nM (active) | inactive
CCCC[N+]1(C)C2CC(OC(=O)[C@H](CO)c3ccccc3)CC1C1OC12 (stereo not given in full) | inactive | inactive | inactive | inactive | inactive | inactive | inactive | inactive | inactive | inactive | inactive | 
CCCN1CCc2cccc3c2[C@H]1Cc1ccc(O)c(O)c1-3 | inactive | inactive | inactive |  |  | inactive | inactive | inactive | inactive | inactive | inactive | 
CN1C2CCC1CC(OC(c1ccccc1)c1ccccc1N)C2 (stereo not given) | inactive | inactive |  | inactive | inactive | inactive | inactive | inactive | inactive | inactive | inactive | inactive
C[N+]1(C)C2CCC1CC(OC(=O)c1c[nH]c3ccccc13)C2 (stereo not given) | inactive | inactive | inactive | inactive |  |  | inactive | inactive | inactive | inactive | inactive | 
COc1ccc2c(c1)c(CCN1CCOCC1)c(C)n2C(=O)c1cccc(Cl)c1Cl | inactive | inactive | inactive |  |  |  |  | inactive | inactive |  |  | 
CN1CCc2cccc(Cl)c2CC1 | inactive | inactive | inactive | inactive | inactive | inactive | inactive | inactive | inactive | inactive | inactive | 
CCCN(CCC)C1Cc2cc(OC)c(OC)cc2C1 | inactive |  | inactive | inactive | inactive | inactive | inactive | inactive | inactive | inactive | inactive | inactive
CC(Cc1ccc(OCC(=O)O)cc1)NCC(O)c1cccc(Cl)c1 (stereo not given) | inactive | inactive | inactive | inactive | inactive | inactive | inactive | inactive | inactive | inactive | inactive | 
CCCN(CCC)[C@@H]1CCc2cccc(O)c2C1 | inactive |  | inactive | inactive | inactive | inactive | inactive | inactive | inactive | inactive | inactive | 

From PubChem BioAssay (NCATS)
